Screen size: about 5,600 compounds; about 3,100 (55%) were called active. About 3% were inconclusive and are not listed. So high a share suggests a set chosen from earlier hits. Only a sample is shown. Values without a mark were called inactive.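 The calls were made as follows: active = mean loss of cell viability signal at or above a set limit, and enough replicates individually reaching it; inconclusive = meets only the mean limit or only the replicate share; inactive = meets neither condition.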
assay: viability loss of mouse 3T3 cells – cell-based, cherry-pick, single point, set 2, cytotoxicity control, confirmation (AID 651744); conditions: NIH/3T3 viability, CellTiter-Glo ATP luminescence, 90 h; at 24.9 µM; stronger effect = higher value;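 also: 0% = median of neutral control wells and 100% = median of positive control wells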

Compound | inhibition
C[C@H](CO)N1C[C@H](C)[C@H](CN(C)C(=O)Nc2ccc3c(c2)OCO3)Oc2ncc(C#Cc3cccc(F)c3)cc2C1=O | 103% (active)
CCC(=O)N1CCCCN2[C@H](C1)[C@@H](c1ccc(-c3ccc(F)cc3)cc1)[C@@H]2CO | 48.8% (active)
COc1ccccc1-c1ccc2c(c1)O[C@H](CN(C)S(=O)(=O)c1ccc(C)cc1)[C@@H](C)CN([C@H](C)CO)S2(=O)=O | 31.1% (active)
C[C@@H]1CN([C@H](C)CO)S(=O)(=O)c2ccc(C#CCC3CCCC3)cc2O[C@H]1CN(C)C(=O)CC1CC1 | 103% (active)
C[C@@H]1CN([C@H](C)CO)C(=O)c2cc(NS(C)(=O)=O)ccc2O[C@@H](C)CCCCO[C@H]1CN(C)S(=O)(=O)c1cn(C)cn1 | -25.6%
C[C@@H]1CN([C@H](C)CO)S(=O)(=O)c2ccc(-c3cccc(F)c3)cc2O[C@H]1CN(C)S(=O)(=O)c1ccc(F)cc1 | 60.5% (active)
C[C@H]1CN([C@@H](C)CO)C(=O)c2ccccc2-c2ccccc2CO[C@@H]1CN(C)S(=O)(=O)c1ccc(C(F)(F)F)cc1 | 9.87%
C[C@H]1CN([C@@H](C)CO)S(=O)(=O)c2ccc(C3=CCCC3)cc2O[C@@H]1CN(C)Cc1ccccc1 | 103% (active)
CC(C)CC#Cc1ccc2c(c1)O[C@H](CN(C)Cc1ccncc1)[C@H](C)CN([C@H](C)CO)S2(=O)=O | 104% (active)
O=C(C[C@H]1CC[C@@H]2[C@H](COC[C@H](O)CN2Cc2ccc(Oc3ccccc3)cc2)O1)N1CCN(c2ccccc2)CC1 | 104% (active)
C[C@H]1CCCCO[C@@H](CN(C)S(=O)(=O)c2cccs2)[C@@H](C)CN([C@@H](C)CO)C(=O)c2cc(NS(=O)(=O)c3ccc(Cl)cc3)ccc2O1 | 11.8%
CCC(=O)N(C)C[C@@H]1Oc2cc(C#CCN(C)C)ccc2S(=O)(=O)N([C@H](C)CO)C[C@H]1C | 5.45%
O=C(Nc1ccccc1F)N1CCCCN2[C@H](CO)[C@@H](c3ccc(-c4cccnc4)cc3)[C@H]2C1 | 14.6%
COc1ccccc1-c1ccc2c(c1)O[C@@H](CN(C)C)[C@H](C)CN([C@H](C)CO)S2(=O)=O | 19.5%
C[C@@H]1CCCCO[C@@H](CN(C)Cc2ccc3c(c2)OCO3)[C@@H](C)CN([C@@H](C)CO)C(=O)c2cc(NC(=O)Nc3ccccc3)ccc2O1 | 16%
C[C@@H]1CN([C@H](C)CO)C(=O)c2cc(C#Cc3ccccn3)cnc2O[C@H]1CN(C)Cc1ccccc1 | -11.5%
C[C@@H]1CN([C@H](C)CO)S(=O)(=O)c2ccc(C#CC3CCCC3)cc2O[C@@H]1CN(C)Cc1cccnc1 | 104% (active)
N#Cc1ccc(-c2ccc3c(c2)[C@@H]2[C@@H](CCN2C(=O)Cc2ccncc2)[C@@H](CO)N3)cc1 | 14.4%
C[C@@H]1CCCCO[C@@H](CN(C)Cc2ccc(C(F)(F)F)cc2)[C@@H](C)CN([C@H](C)CO)C(=O)c2cc(NC(=O)Nc3ccccc3)ccc2O1 | -8.84%

Compound | inhibition
C[C@@H]1CCCCO[C@@H](CN(C)C(=O)Nc2ccc(F)cc2)[C@H](C)CN([C@H](C)CO)C(=O)c2cc(NC(=O)Nc3cccc4ccccc34)ccc2O1 | -7.66%
O=C(C1CCC1)N1CCCCN2[C@H](CO)[C@H](c3ccc(-c4cccc(F)c4)cc3)[C@@H]2C1 | 1.34%
COc1ccc(S(=O)(=O)N2CCCCN3[C@H](C2)[C@H](c2ccc(C#CCC(C)C)cc2)[C@@H]3CO)cc1 | 64.2% (active)
CCC(=O)N1CC[C@@H]2[C@@H](CO)N(C)c3ccc(-c4ccc(F)cc4)cc3[C@@H]21 | 12.2%
O=C(Nc1cc(Cl)cc(Cl)c1)N[C@H]1CC[C@@H](CCNS(=O)(=O)c2cccc(F)c2)O[C@H]1CO | 57.3% (active)
COc1ccccc1NC(=O)N1CCCCN2[C@H](C1)[C@H](c1ccc(-c3ccccc3)cc1)[C@@H]2CO | 14.8%
O=C(Nc1ccc(Cl)cc1)N[C@@H]1CC[C@@H](CCNC(=O)c2ccccc2F)O[C@H]1CO | 4.33%
CN1c2ccc(-c3ccccc3)cc2[C@H]2[C@H](CCN2C(=O)Cc2ccccn2)[C@H]1CO | 9.27%
C[C@H](CO)N1C[C@H](C)[C@H](CN(C)C(=O)Nc2cccc3ccccc23)Oc2ncc(C#Cc3ccccc3)cc2C1=O | 105% (active)
COCC#Cc1ccc([C@@H]2[C@H](CO)N3CCCCN(C(=O)CN(C)C)C[C@@H]23)cc1 | -6.74%
CCCN(C)C[C@@H]1Oc2cc(C#Cc3ccc(F)cc3)ccc2S(=O)(=O)N([C@H](C)CO)C[C@H]1C | 105% (active)
CC(=O)N(C)C[C@H]1Oc2cc(C#CCN(C)C)ccc2S(=O)(=O)N([C@@H](C)CO)C[C@@H]1C | 16.1%
CN1C(=O)c2cc(NC(=O)c3cnccn3)ccc2OC[C@@H]2O[C@@H](CC(=O)N[C@H]3CCN(Cc4ccccc4)C3)CC[C@H]21 | -12.6%
O=C(C1CC1)N1CCCCN2[C@H](CO)[C@H](c3ccc(-c4cccc(F)c4)cc3)[C@H]2C1 | 56.9% (active)
O=C(c1cnccn1)N1CC[C@@H]2[C@H](CO)Nc3ccc(-c4cccc(F)c4)cc3[C@@H]21 | 42.7% (active)
C[C@H](CO)N1C[C@H](C)[C@H](CN(C)C(=O)Nc2ccc(C(F)(F)F)cc2)OCCCC[C@H](C)Oc2ccc(NC(=O)C3CCCCC3)cc2C1=O | -9.18%
CC(C)CC#Cc1ccc2c(c1)O[C@H](CN(C)C(=O)C1CC1)[C@@H](C)CN([C@@H](C)CO)S2(=O)=O | 34.8% (active)
CC(C)NC(=O)Nc1ccc2c(c1)C(=O)N([C@@H](C)CO)C[C@H](C)[C@H](CN(C)S(=O)(=O)c1ccc(Cl)cc1)OCCCC[C@H](C)O2 | 14%
C[C@@H]1CN([C@H](C)CO)C(=O)CCCn2nncc2CO[C@@H]1CN(C)Cc1ccc(C(=O)Nc2ccccc2N)cc1 | 9.3%

Compound | inhibition
C[C@H](O)C#Cc1ccc([C@H]2[C@H]3CN(S(=O)(=O)Cc4ccccc4)CCCCN3[C@H]2CO)cc1 | 30.3% (active)
C[C@@H]1CCCCO[C@H](CN(C)Cc2ccccc2)[C@H](C)CN([C@H](C)CO)C(=O)c2cc(NS(=O)(=O)c3ccc(Cl)cc3)ccc2O1 | 104% (active)
O=C(C1CCCC1)N1CCCCN2[C@@H](CO)[C@H](c3ccc(-c4cccc(F)c4)cc3)[C@@H]2C1 | 105% (active)
CCCC#Cc1ccc([C@@H]2[C@@H](C#N)N(C(=O)C3CCCC3)[C@@H]2CO)cc1 | 23.7%
CC(=O)N(C)C[C@@H]1[C@@H](c2ccc(-c3ccccc3F)cc2)[C@@H](CO)N1C(C)=O | -5.68%
O=C(C1CCC1)N1CCCCN2[C@H](CO)[C@H](c3ccc(-c4ccncc4)cc3)[C@@H]2C1 | -9.25%
C[C@@H]1CCCCO[C@@H](CN(C)CC2CC2)[C@H](C)CN([C@H](C)CO)C(=O)c2cc(NC(=O)C3CCCCC3)ccc2O1 | -28.9%
CCCC#Cc1ccc2c(c1)O[C@@H](CN(C)C(=O)c1ccccc1F)[C@H](C)CN([C@H](C)CO)S2(=O)=O | 24.6%
Cc1ccc(S(=O)(=O)Nc2ccc3c(c2)C(=O)N([C@@H](C)CO)C[C@@H](C)[C@H](CN(C)C(=O)Nc2cccc4ccccc24)OCCCC[C@H](C)O3)cc1 | 14.8%
C[C@@H]1CN([C@@H](C)CO)C(=O)c2cc(NC(=O)Nc3ccc4c(c3)OCO4)ccc2O[C@@H]1CN(C)Cc1ccc(Oc2ccccc2)cc1 | 103% (active)
C[C@@H]1CN([C@@H](C)CO)C(=O)c2cc(NC(=O)Cc3ccccc3)ccc2O[C@@H]1CN(C)Cc1ccc(Oc2ccccc2)cc1 | 104% (active)
C[C@H](CO)N1C[C@H](C)[C@@H](CN(C)Cc2ccc(C(=O)Nc3ccccc3N)cc2)Oc2c(NC(=O)c3ccc(-c4nccs4)cc3)cccc2C1=O | 42% (active)
C[C@H](CO)N1C[C@H](C)[C@H](CN(C)C(=O)C2CCCCC2)Oc2ncc(C#Cc3cccc(F)c3)cc2C1=O | 92.3% (active)
C[C@@H]1CN([C@H](C)CO)C(=O)c2cc(NC(=O)Nc3ccc(F)cc3)ccc2O[C@@H](C)CCCCO[C@@H]1CN(C)CC1CCCCC1 | 102% (active)
C[C@@H]1CN([C@@H](C)CO)S(=O)(=O)c2ccc(C#CCN(C)C)cc2O[C@H]1CN(C)C(=O)C1CC1 | 15.6%
C[C@H](CO)N1C[C@H](C)[C@H](CN(C)Cc2ccc(-c3ccccc3)cc2)Oc2ccc(NC(=O)Nc3ccc(F)cc3)cc2CC1=O | 103% (active)
N#C[C@@H]1[C@@H](c2ccc(/C=C/c3ccccc3)cc2)[C@@H](CO)N1C(=O)C1CC1 | 48.2% (active)
C[C@H](O)C#Cc1ccc([C@@H]2[C@H]3CN(S(=O)(=O)c4ccccc4)CCCCN3[C@H]2CO)cc1 | 25.4%

Source: PubChem BioAssay AID651744 (Broad Institute, 2012)
